SENP7 block: inhibitors of human SENP7 protease; Q9BQF6; recombinant SENP7, Z-RLRGG-aminoluciferin luminescence, 40 min; inhibition, % at 5 µM; 1.5% of 330,000 active; AID 434973;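 active means inhibition above about 50% at the single test dose, limit read from the data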;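 further: plate controls were DMSO with enzyme for no effect and no enzyme buffer wells for full effect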
SENP6 inh: SENP6 protease inhibition. Q9GZR1. Recombinant SENP6 catalytic domain, aminoluciferin luminescence. inhibition, % at 10 µM. 1.8% of 330,000 active. AID 2599;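 active means inhibition above about 50% at the single tested dose, limit read from the data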;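 further: plate controls were DMSO wells with enzyme for no effect and DMSO wells lacking enzyme for full effect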
SENP8 block-1: SENP8 (human) protease inhibition; inhibition, % at 20 µM; Q96LD8; 0.64% of 360,000 active; AID 602440; recombinant SENP8, Nedd8 substrate fluorescence; in the data active means inhibition mostly above about 40%, no sharp cut-off; inactive means mostly below about 27%
Target sequence (Q96LD8 whole entry, looked up): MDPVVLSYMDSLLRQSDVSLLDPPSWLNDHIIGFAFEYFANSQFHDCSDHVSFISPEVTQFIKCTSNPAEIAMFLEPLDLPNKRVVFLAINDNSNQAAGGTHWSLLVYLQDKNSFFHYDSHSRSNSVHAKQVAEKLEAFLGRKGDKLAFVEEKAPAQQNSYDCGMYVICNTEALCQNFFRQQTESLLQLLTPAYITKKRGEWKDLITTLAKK
EBI2 block: blocks human EBI2 receptor beta-arrestin signaling. EBI2 beta-arrestin recruitment, luminescence, 7a,25-OHC stimulated. P32249. AID 651636. 0.81% of 360,000 active. inhibition, % at 5 µM; in the data active means inhibition above about 38%;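 further: enzyme fragment complementation signal reports receptor beta-arrestin coupling in cells; 0% = agonist plus DMSO wells and 100% = wells without agonist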
Target sequence (P32249 whole entry, looked up, the tested form may be a part): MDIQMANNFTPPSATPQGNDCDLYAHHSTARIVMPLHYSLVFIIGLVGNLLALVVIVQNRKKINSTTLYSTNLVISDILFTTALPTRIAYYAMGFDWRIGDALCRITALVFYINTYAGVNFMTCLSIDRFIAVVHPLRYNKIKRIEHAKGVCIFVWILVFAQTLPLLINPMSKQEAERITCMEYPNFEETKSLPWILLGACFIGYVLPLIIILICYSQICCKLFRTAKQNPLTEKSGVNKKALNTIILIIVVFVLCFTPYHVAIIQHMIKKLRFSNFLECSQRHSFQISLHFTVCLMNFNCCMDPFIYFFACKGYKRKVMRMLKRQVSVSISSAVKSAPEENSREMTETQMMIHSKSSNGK
SENP8 block-2: inhibitors of human SENP8 protease. Q96LD8. purified SENP8, Z-RLRGG-aminoluciferin cleavage, luminescence. inhibition, % at 10 µM. 1.2% of 330,000 active. AID 2540; in the data active means inhibition above about 50%
AHR act: human AHR activation; P35869; AHR-responsive luciferase reporter cells, luminescence; activation, % at 5 µM; 2.5% of 320,000 active; AID 2796; in the data active means activation above about 47%;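 further: 0% = vehicle wells and 100% = reference agonist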
SENP8 confirm: confirmation of human SENP8 protease inhibitors. inhibition, % at 12.5 µM. 40% of 6,200 active. Recombinant SENP8, Z-RLRGG-aminoluciferin luminescence, 60 min. shares compounds with SENP7 block. AID 488912;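 active means mean inhibition across replicates above about 50%, limit read from the data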
SENP6 conf: confirmation of human SENP6 protease inhibitors; shares compounds with SENP7 block; inhibition, % at 12.5 µM; AID 488915; 58% of 6,200 active; recombinant SENP6, Z-RLRGG-aminoluciferin luminescence
SENP7 confirm: human SENP7 inhibition, confirmed; 69% of 6,200 active; inhibition, % at 12.5 µM; recombinant SENP7, Z-RLRGG-aminoluciferin luminescence, 40 min; shares compounds with SENP7 block
Casp3 select: caspase-3 inhibition (SENP selectivity assay) | AID 488918 | shares compounds with SENP7 block | inhibition, % at 12.5 µM | 60% of 6,200 active | purified caspase-3, Z-DEVD-aminoluciferin luminescence, 60 min;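 active means mean inhibition above about 50%, limit read from the data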;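 further: plate controls were enzyme with DMSO for no effect and wells without caspase-3 for full effect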
Target sequence (P42574 28-227 limits assumed): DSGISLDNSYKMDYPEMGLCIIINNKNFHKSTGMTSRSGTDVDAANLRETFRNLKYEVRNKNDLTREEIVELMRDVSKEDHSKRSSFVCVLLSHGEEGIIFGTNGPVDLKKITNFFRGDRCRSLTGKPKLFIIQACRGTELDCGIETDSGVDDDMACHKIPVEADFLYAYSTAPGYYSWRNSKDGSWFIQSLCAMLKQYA
Luc interf: counter-screen for SENP inhibitors: luminescence interference; shares compounds with SENP7 block; Pre-incubated SENP8/Z-RLRGG-aminoluciferin, luciferase luminescence interference; inhibition, % at 12.5 µM; 39% of 6,200 active;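 active means mean inhibition above about 50% when retested at one dose, limit read from the data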;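 further: plate controls were DMSO wells with completed reaction for no effect and substrate without enzyme for full effect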
An asterisk follows results filed as active; i = inactive; . = not tested or not shown. Shown are actives, neighbours in structure and some others; about 5% of the full set was active somewhere.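 How the source made its calls, unless noted: active means mean inhibition above about 50% in the one-dose retest (limit read from the data); inactive means the rest.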

SMILES | SENP7 block | SENP6 inh | SENP8 block-1 | EBI2 block | SENP8 block-2 | AHR act | SENP8 confirm | SENP6 conf | SENP7 confirm | Casp3 select | Luc interf
COc1ccc(C(=O)NC2CCN(Cc3c(F)cccc3Cl)CC2)cc1OC | -6.3 | -35.9 | 11.8 | -7.2 | -7.4 | 1.3 | . | . | . | . | .
CCOC(=O)C(C)On1c(-c2ccc(Cl)cc2)nc2ccc([N+](=O)[O-])cc21 (configuration not stated) | 49.9 | 70.0* | -48.2 | 5.6 | 65.1* | 5.2 | -0.4 | -5.4 | 28.6 | 6.4 | 24.9
Oc1cccc2ccc(/C=C/c3ccccc3Cl)nc12 | 83.5* | 98.9* | -35.7 | 20.7 | 88.3* | 15.5 | 83.0* | 90.1* | 67.0* | 85.5* | 32.6
Cc1occc1C(=O)N/N=C/c1ccc(-c2ccccc2)cc1 | 100.2* | 99.0* | 17.6 | 4.7 | 97.5* | 7.4 | 71.3* | 99.8* | 102.6* | 98.5* | 69.9*
N#C/C(=C\c1ccccc1)C(=O)OCC(=O)N1CCCC1 | 8.5 | 6.6 | 0.7 | 4.7 | 0.0 | 0.9 | . | . | . | . | .
Cc1cc2c(cc1S(=O)(=O)C(C)CC(=O)NCc1ccco1)OCC(=O)N2 (configuration not stated) | 7.5 | -20.6 | -3.4 | -5.2 | -2.4 | 2.6 | . | . | . | . | .
Cc1nnc(NC(=O)c2ccc(N3CCCC3=O)cc2)s1 | -13.2 | -14.3 | -76.4 | 1.3 | -14.8 | . | . | . | . | . | .
CCOc1ccc2nc(C(C)O)[nH]c2c1 (configuration not stated) | 2.6 | -1.6 | -4.8 | 4.8 | -1.8 | -1.4 | . | . | . | . | .
CC(=O)c1cnc2cc(-c3ccc(C)cc3)nn2c1C | -0.5 | 66.7* | -267.9 | 11.6 | 44.7 | 15.0 | 50.4* | 33.4 | 72.5* | 66.1* | 16.8
Cc1[nH]n(C(N)=S)c(=O)c1N=Nc1cc(-c2ccc(Br)cc2)[nH]n1 | 17.8 | 68.9* | 30.5 | 12.1 | 55.1* | 54.9* | -7.0 | 1.0 | -5.9 | -4.2 | 12.4
O=C(CN1C(=O)NC(CCc2ccccc2)C1=O)N1CCCCCC1 (configuration not stated) | -8.5 | -12.9 | 4.8 | 5.0 | 4.2 | 1.4 | . | . | . | . | .
O=C(c1ccc(-n2cncn2)c([N+](=O)[O-])c1)N1CCN(S(=O)(=O)c2ccccc2Br)CC1 | -7.8 | -17.9 | 28.3 | 13.6 | -3.8 | -3.7 | . | . | . | . | .
N#CCSc1nnc(-c2sc3ccccc3c2Cl)o1 | -7.5 | -2.4 | -22.8 | -5.9 | -13.3 | 13.6 | . | . | . | . | .
COC(=O)C1C(=O)C2=C(CC1C)Nc1ccccc1NC2c1ccc(C)s1 (configuration not stated) | -7.5 | -23.5 | -14.8 | -8.0 | -9.4 | 1.0 | . | . | . | . | .
Cc1ccc(C(=O)Nc2ccc3c(c2)OCCO3)o1 | 7.0 | 53.7* | 8.1 | -1.8 | 30.5 | 6.4 | 51.9* | 44.5 | 79.8* | 81.9* | 61.8*
CSc1ccc(/C=N/NC(=O)c2cccc(O)c2)cc1 | 90.0* | 91.3* | -257.0 | -5.5 | 75.0* | 19.9 | 7.3 | 81.3* | 95.7* | 86.1* | 83.1*
COc1ccc(CCNC(=O)CCn2c(SCC(=O)N3CCCC3)nc3ccccc3c2=O)cc1OC | 1.6 | 70.1* | 10.7 | 0.4 | -1.1 | 0.3 | 11.9 | 3.5 | 0.5 | -2.8 | -2.2
CSc1ccc(Cl)c(C(=O)Nc2ccc(Cl)cn2)c1 | -6.1 | -12.1 | 6.7 | -5.4 | -6.9 | -2.0 | . | . | . | . | .
O=C1C(Cc2ccccc2)Nc2ncnc(N3CCc4ccccc4C3)c2N1Cc1ccc(Br)cc1 (configuration not stated) | 14.8 | -7.3 | . | . | -11.8 | 2.8 | . | . | . | . | .
Nc1ccc2nc(-c3ccccc3)sc2c1 | 98.1* | 97.7* | -288.9 | 10.4 | 96.4* | 21.7 | 98.3* | 99.6* | 102.7* | 98.0* | 96.6*
Cc1nc2sc(-c3ccccc3)cc2c(=O)[nH]1 | -5.9 | 86.3* | -63.8 | 0.7 | 76.4* | 6.6 | 36.8 | 82.0* | 98.2* | 92.4* | 28.7
COc1ccc(/C=N/Nc2nc(C(=O)O)cs2)cc1 | 96.5* | 92.9* | -119.7 | -0.8 | 95.7* | 8.8 | 97.1* | 97.6* | 102.1* | 63.2* | 97.6*
CC1CCCN(c2ccc3nc4ccccc4c(=O)n3n2)C1 (configuration not stated) | 49.5 | 60.7* | -175.7 | 7.0 | 35.5 | -7.5 | 45.6 | 51.8* | 81.1* | 82.7* | 20.5
COc1cccc(-c2c(NC(=O)c3ccco3)oc3ccccc3c2=O)c1 | 1.9 | 14.2 | -2.0 | -4.4 | 5.7 | 2.6 | . | . | . | . | .
Clc1cc(Cl)c(OCc2nc(-c3ccccn3)no2)cc1Cl | 81.1* | 60.7* | 5.6 | 1.5 | 80.8* | 10.2 | 14.6 | 49.9 | 96.1* | 51.9* | 7.5
SMILES | SENP7 block | SENP6 inh | SENP8 block-1 | EBI2 block | SENP8 block-2 | AHR act | SENP8 confirm | SENP6 conf | SENP7 confirm | Casp3 select | Luc interf
CN(C)C1=NCCN1CCc1ccccc1 | -13.7 | -7.0 | 5.0 | -1.3 | -8.0 | 0.3 | . | . | . | . | .
CCCCN1C2CCCC1CC(NC(=O)c1ccccc1Cl)C2 (configuration not stated) | 82.6* | -12.5 | 22.1 | -2.6 | -7.0 | -1.2 | -7.7 | -2.6 | -5.5 | -2.7 | -5.0
NC(=Nc1nc(-c2ccccn2)cc2ccccc12)c1ccccn1 | . | . | 8.1 | -31.0 | . | . | . | . | . | . | .
Nc1nc2c(-c3ccc(Br)cc3)nnn2c2ccccc12 | 69.9* | -4.6 | -286.3 | 3.9 | -7.1 | 54.5* | -0.9 | 2.2 | -1.3 | -0.3 | -3.7
Cc1cc(N)n(-c2cc(C)c3ccccc3n2)n1 | 80.8* | 78.9* | 9.1 | -5.0 | 72.6* | 22.9 | -25.6 | 70.9* | 93.4* | 79.1* | 69.6*
O=C(Cc1ccc(Br)cc1)OCC(=O)N1CCCCCC1 | -5.4 | 6.7 | 6.6 | -7.2 | -0.3 | -0.7 | . | . | . | . | .
COc1cccc(C(=O)NCCS(=O)(=O)N2CCCC(C)C2)c1 (configuration not stated) | . | . | 11.6 | -12.9 | . | . | . | . | . | . | .
c1ccc(-n2ncc3c(N4CCCCC4)ncnc32)cc1 | 84.4* | 84.2* | -0.3 | -3.8 | 85.5* | -5.6 | 86.4* | 84.3* | 96.5* | 86.4* | 83.5*
Cc1ccc2nc(NC(=O)CCCC(=O)O)sc2c1 | 57.9* | 55.3* | 3.8 | -7.8 | 54.2* | -11.2 | 3.4 | 16.5 | 26.8 | 17.5 | 6.7
Cc1ccccc1-c1nc(-c2ccc(NC(=O)c3cccs3)cc2)no1 | 50.9* | 27.8 | -25.2 | 9.9 | 16.8 | 57.1* | 15.4 | 17.2 | 48.0 | 46.5 | 40.9
CC(C)(C)c1csc(SCC(=O)Nc2ccc(Cl)cn2)n1 | 7.3 | -21.3 | 16.6 | 1.2 | -6.2 | -2.1 | . | . | . | . | .
CCOC(=O)CSC1=NC(=O)/C(=C/c2ccc(OC)cc2)S1 | 29.0 | 77.0* | 12.5 | 5.9 | 33.0 | 10.7 | 7.3 | 5.2 | 5.4 | 26.6 | 29.9
C=CCn1cc(-c2ccc(Cl)cc2)cc(C#N)c1=O | -6.8 | -5.8 | -407.8 | 3.0 | 0.9 | 0.9 | . | . | . | . | .

Source: PubChem BioAssay
